High-throughput results: PubChem BioAssay, National Center for Advancing Translational Sciences (NCATS)
Sampled rows, rich in hits. Any-hit rate of the full collection: about 12%.
SARS PLP yeast: blocks SARS-CoV papain-like protease in a yeast assay. Potency, µM (titrated, usually from 32.9 µM), for the others: at the top dose activity, positive = growth rescue, actives largely listed as activators. AID 485353. S. cerevisiae expressing SARS-CoV PLpro, growth rescue. 330,000 tested, 0.19% active; further: potency means the concentration at half of the fitted maximal effect; 0% is about no effect; nearly all actives have a fitted effect of over 55% in size
Cycloheximide cs: counter-screen for Shiga toxin inhibitors: cycloheximide protein synthesis inhibition; 300,000 tested, 12% active; max response, %; cell reporter, cycloheximide protein synthesis inhibition counterscreen; in the data active means max response mostly above about 13%, no sharp cut-off; inactive means mostly below about 14%; further: read at 38.3 µM for the half of the compounds with a filed dose; 0% is about no effect
Shiga inhibitor: Shiga toxin inhibition; 290,000 tested, 9.2% active; Vero cells, Shiga toxin protein synthesis inhibition reporter; inhibition, % at 38.7 µM; in the data active means inhibition mostly above about 28%, no sharp cut-off; inactive means mostly below about 43%; further: 0% is about no effect
NS1 inh: inhibitors of influenza NS1 protein function; 270,000 tested, 0.4% active; Potency, µM (titrated, usually from 46.1 µM), for inactives: at the highest dose activity, positive = more growth; further: potency means the concentration at half of the fitted maximal effect; actives are rising curves; nearly all actives have a fitted effect of over 50% in size
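Compounds were scored for reversing the slow growth caused by influenza A NS1 in S. cerevisiae, measured by optical density at 600 nm. Assay medium contained 2% galactose at pH 6.0; NS1-free yeast of the same strain were the positive control.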
An asterisk follows results filed as active; u = inconclusive; x = not tested or not shown. Unless noted, the call rests on the fitted dose curve.

SMILES | SARS PLP yeast | Cycloheximide cs | Shiga inhibitor | NS1 inh
COc1ccc(Nc2nc(C)nc3c2oc2ccccc23)cc1 | -3% | 10 | 1 | -34%
O=C(CN1C(=O)CSc2ccccc21)Nc1ccc2c(c1)OCCO2 | 5% | 29* | 54 | -3%
Cc1cc2c([nH]c3ccccc32)c2c1OC(C)(C)C=C2 | -3% | 47* | 87* | 2%
Cc1cc(OCC(=O)Nc2ccc(N3CCN(C)CC3)cc2)ccc1Cl | -8% | 38* | 77* | 2%
Cc1noc(C)c1S(=O)(=O)NCc1ccc2c(c1)OCO2 | -7% | -4 | 1 | -5%
O=C(Nc1cccc(-c2nc3ccccc3o2)c1)c1cc([N+](=O)[O-])ccc1N1CCOCC1 | x | 1 | 11 | x
COC(=O)C(C(=O)Nc1ccccc1C)C1CCCCCC1 (stereo not drawn) | 0% | -3 | 19 | 3%
CC(C)(C)c1ccc(C(=O)Nc2cccc3c(=O)[nH][nH]c(=O)c23)cc1 | 12% | 56* | 55* | 13%
Cc1ccc(NC(=O)Nc2nnc(-c3ccccc3)o2)cc1 | 1% | 51* | 77* | -11%
Oc1c(N=Nc2ccc(F)cc2)ccc2ccccc12 | 3% | 34* | x | 14%
O=C(Nc1ccc2c(c1)COC2=O)c1ccc(Cl)c(Cl)c1 | -3% | 34* | 71* | -17%
CCOc1ccc(CCNS(=O)(=O)c2ccc3c(c2)oc(=O)n3C)cc1OCC | 10% | 5 | -7 | 3%
C/C(=N\NC(=O)c1cccc(N/N=C(\C)c2ccc([N+](=O)[O-])cc2)c1)c1ccc([N+](=O)[O-])cc1 | 4% | 17* | 39* | 5%
NS(=O)(=O)c1ccc(NC(=O)/C=C/c2cccs2)cc1 | 0% | 11* | 35 | -3%
COc1cc(/C=N/NC(=O)c2cccc([N+](=O)[O-])c2)ccc1O | -1% | 20 | 21 | 2%
Cc1ccc(C)c(OCCC(=O)OCC(=O)N2CCN(S(=O)(=O)c3ccc(Cl)cc3)CC2)c1 | 2% | x | x | x
Cc1ccc(NC(=O)C2COc3ccccc3O2)nc1 (stereo not drawn) | 5% | 40* | 56 | -14%
CCOC(=O)/C=C(/C)N1N=C(c2ccc(OC)cc2)CC1c1cccc([N+](=O)[O-])c1 (stereo not drawn) | -4% | 46* | 113* | -1%
C/C(=N\Nc1ccc([N+](=O)[O-])cc1)c1ccc(-n2nncc2C)cc1 | -12% | -2 | -14 | 14%
CC(c1ccccc1)c1nnc(NC(=O)c2ccc3c(c2)OCO3)s1 (stereo not drawn) | 1% | 8 | 5 | -6%
O=C(COc1ccc(Cl)cc1)Nc1ncccn1 | 2% | 34* | 35* | -2%
O=C(NCc1cccs1)C(Cc1ccccc1)NS(=O)(=O)c1cccs1 (stereo not drawn) | 9% | -2 | -10 | -7%
COC(=O)Nc1ccc(Cl)c(Cl)c1 | x | 16 | 7 | x
CCCCOC(=O)Nc1ccc(N2CCCCC2)cc1 | 4% | 43* | 94 | -9%
CCOC(=O)Cc1csc(NC(=O)CCCCCN2C(=O)c3ccccc3C2=O)n1 | 22% | -2 | -10 | u
SMILES | SARS PLP yeast | Cycloheximide cs | Shiga inhibitor | NS1 inh
COc1ccc(NC(=O)C(=O)c2cn(CC(=O)N3CCOCC3)c3ccccc23)cc1OC | 1% | -5 | -3 | -13%
O=S(=O)(CCN1CCSCC1)c1ccc(Cl)cc1 | 0% | -2 | -6 | 12%
CCCn1c(SCc2nc3ccccc3s2)n[nH]c1=O | -1% | 53* | 90* | x
COC(=O)c1sc(NC(=S)NC(=O)c2ccccc2F)nc1C | -4% | 51* | 160* | x
CCCc1cc(=O)[nH]c(SCC(=O)N2CCN(S(=O)(=O)c3ccc(Cl)cc3)CC2)n1 | -8% | -3 | 10 | -2%
COc1ccc(Nc2nnc(-c3ccncc3)s2)cc1Cl | -2% | 49* | 71* | 0%
CNC(=O)c1ccc(-c2ccc(F)cc2)s1 | -17% | 31 | 49 | -30%
CCOc1ccc(CNn2cnnc2)cc1 | -3% | -1 | 2 | -7%
O=C(Nc1ccn(Cc2ccccc2F)n1)c1ccc(COc2ccccc2Cl)cc1 | -6% | 3 | -5 | 8%
CCCCc1ccc(NC(=S)N2CCN(C(=O)OCC)CC2)cc1 | 0% | -1 | 21 | 4%
